Reference: PubChem BioAssay AID504727 (Broad Institute, 2011)
Calls of active or inactive are those of the source.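 Rule for the calls: active = fitted half-maximal concentration AC50 at or below ten times the highest valid tested dose, with signal falling as DNA is displaced (actives reach about 34 µM in these data); inconclusive = flat fit at moderate signal loss, or poor fit quality; inactive = the rest, including signal rising instead of falling.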

Experiment: DNA intercalators displacing acridine orange, dose response, artefact control for KSHV LANA DNA-binding inhibitor project, biochemical, fluorescence polarization, cherry-picked samples, set 2 (AID 504727);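 for activity change, negative = DNA displacement: 0% = median of neutral control wells and -100% = mitoxantrone positive control wells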
Conditions: AC50: Acridine orange-DNA displacement; series mostly up to 35 µM; activity change, negative = DNA displacement: at the top concentration

Q: For COc1cc(CN2CC(=O)N(c3cc(Cl)ccc3C)C2=S)cc(OC)c1OC, which “activity change, negative = DNA displacement” value (“activity change” below) is on record?
A: Its value is 5.96% (inactive).

Q: For CCN(CC(=O)Nc1c(F)cccc1F)C(=O)CCCc1cccs1, which “activity change” value is on record?
A: Its value is -3.02% (inactive).

Q: With CCN(Cc1ccccc1)C(=O)c1cccc(S(=O)(=O)N2CCN(Cc3ccccc3)CC2)c1 as the compound, how does the “activity change” value read?
A: The value was 6.01% (inactive).

Q: Which “activity change” value does the source give for O=C(O)/C=C/C(=O)Nc1ccc(Cc2ccc(NC(=O)/C=C/C(=O)O)cc2)cc1 here?
A: The value was -6.62% (inactive).

Q: Which “activity change” value does the source give for Cc1nc2c(=O)[nH]c(=S)[nH]c2[nH]c1=O here?
A: The value was 9.35% (inactive).

Q: With Oc1ccccc1C=Nc1ccccc1-c1nc2ccccc2[nH]1 as the compound, how does the “activity change” value read?
A: Its value is 2.82% (inactive).

Q: For O=C1c2ccccc2C(Nc2ccc3c(c2)OCCO3)N1Cc1ccc2c(c1)OCO2 (stereo not drawn), which “activity change” value is on record?
A: Its value is 3.63% (inactive).

Q: Which “activity change” value does the source give for CCN(Cc1ccccc1)S(=O)(=O)c1cc2[nH]c(=O)c(=O)[nH]c2cc1C here?
A: Its value is 4.76% (inactive).

Q: For O=C(O)c1ccc(-n2cccc2/C=C2/NC(=O)N(c3cccc(Cl)c3)C2=O)cc1, which “activity change” value is on record?
A: The value was 27% (inactive).

Q: Which “activity change” value does the source give for COc1c2c(nc3occc13)C(CCC(C)(C)O)(OC)C(O)CC2 (stereo not drawn) here?
A: The value was 4.96% (inactive).

Q: For CCOC(=O)C1=C(COC(=O)c2ccc([N+](=O)[O-])s2)NC(=O)NC1C (stereo not drawn), which “activity change” value is on record?
A: The value was -1.59% (inactive).

Q: With Cc1cccc(C)c1NC(=O)CSc1nnc(-c2ccco2)c(-c2ccco2)n1 as the compound, how does the “activity change” value read?
A: The value was -6.38% (inactive).

Q: Which “activity change” value does the source give for COc1ccc(NS(=O)(=O)c2cccc3ccccc23)cc1 here?
A: The value was 3.43% (inactive).

Q: Which “activity change” value does the source give for O=C(O)C1C2C=CC(CC2)C1C(=O)O (stereo not drawn) here?
A: Its value is 0.584% (inactive).

Q: For CCN(C(=O)COC(=O)c1nc2nc(C)cc(C)n2n1)C1CCCCC1, which “activity change” value is on record?
A: The value was 0.71% (inactive).

Q: For CC(=O)Nc1ccc(S(=O)(=O)Nc2ccccc2N2CCOCC2)cc1, which “activity change” value is on record?
A: Its value is 4.06% (inactive).

Q: For O=C(NCCN1CCN(C(=O)c2cccs2)CC1)c1cccs1, which “activity change” value is on record?
A: The value was 2.49% (inactive).

Q: With O=C1c2ccccc2-c2onc3ccc(NCc4ccco4)c1c23 as the compound, how does the AC50 read?
A: The AC50 was 3.82 µM (active).
